# The list is not random: actives were taken first. Their share in the collection is about 11%.
# IMPase Li cell: IMPase inhibition in cells with lithium potentiation. Potency, µM (titrated, usually from 59.4 µM), without a hit: at the top dose activity, negative = IMPase inhibition, usual class: inhibitors. CHO-M1 cells, IP1 TR-FRET (IP-One), carbachol + lithium. AID 1457. 210,000 tested, 0.35% active; active = well fitted inhibition curve with a large enough effect; inconclusive = small, poorly fitted or top-dose-only effect; inactive = no such curve, though single readings can be large or run the other way;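 also: IP1 builds up when IMPase is blocked and the TR-FRET signal falls; potency is read from the fitted curve at half-maximal effect; plate controls were basal vehicle for no effect and high inhibitor control for full effect; nearly all actives have a fitted effect of over 50% in size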
#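 CHO cells stably expressing M1 receptor (2000/well, cultured 16–30 h) treated 30 min at 37C with compound plus low lithium. Cytosolic IP1 by TR-FRET (665/620 ratio and 620 channel) after 10 min lysis; AC50 by Hill fit.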
# HPGD block: HPGD (human) dehydrogenase inhibition; P15428; purified HPGD, NADH fluorescence kinetic, PGE2 substrate; Potency, µM, without a hit: at the highest dose activity change, negative = inhibition, most hits filed as inhibitors; 150,000 tested, 4.3% active; AID 894; also: potency is read from the fitted curve at half-maximal effect
# Target sequence (P15428 whole entry, looked up): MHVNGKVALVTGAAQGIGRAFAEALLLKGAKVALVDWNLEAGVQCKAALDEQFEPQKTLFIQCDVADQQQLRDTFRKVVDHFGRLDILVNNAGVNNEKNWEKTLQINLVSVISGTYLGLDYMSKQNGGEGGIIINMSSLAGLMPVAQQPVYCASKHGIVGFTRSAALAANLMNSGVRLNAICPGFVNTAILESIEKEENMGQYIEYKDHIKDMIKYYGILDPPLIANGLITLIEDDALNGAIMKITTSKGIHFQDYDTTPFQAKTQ
#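 20 nM HPGD preincubated 15 min at room temperature with compound in 50 mM Tris-HCl pH 8, 0.01% Tween 20. Started with 1 mM NAD+ and 30 uM prostaglandin E2; NADH fluorescence (360/450 nm) read 5 times over 30-s intervals, last minus first.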
# ALDH1A1 block: inhibitors of human aldehyde dehydrogenase 1A1; P00352; Purified ALDH1A1, NADH fluorescence, propionaldehyde substrate; Potency, µM (doses to about 75.3 µM), for the others: at the top dose activity, negative = inhibition, most hits filed as inhibitors; 220,000 tested, 7.3% active;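 also: potency is read from the fitted curve at half-maximal effect; plate controls were no enzyme wells and a reference inhibitor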
# IMPase inh: IMPase inhibition in cells; 120,000 tested, under 10 active; P97697; CHO-M1 cells, IP1 accumulation, HTRF TR-FRET ratio; inhibition (IP1 accumulation), % at 46.1 µM; active = well fitted curve in the direction sought with a large enough effect in the signal ratio, not every such curve was filed as active; inconclusive = small, poorly fitted or top-dose-only effect, or a change in a side signal; inactive = no such curve, though single readings can be large or run the other way; the % refers to the signal ratio;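 also: cells stimulated with carbachol in lithium chloride buffer; plate controls were DMSO basal wells for no effect and reference inhibitor wells for full effect; higher means more IMPase inhibition seen as more IP1 and lower FRET ratio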
# Target sequence (P97697 whole entry, looked up): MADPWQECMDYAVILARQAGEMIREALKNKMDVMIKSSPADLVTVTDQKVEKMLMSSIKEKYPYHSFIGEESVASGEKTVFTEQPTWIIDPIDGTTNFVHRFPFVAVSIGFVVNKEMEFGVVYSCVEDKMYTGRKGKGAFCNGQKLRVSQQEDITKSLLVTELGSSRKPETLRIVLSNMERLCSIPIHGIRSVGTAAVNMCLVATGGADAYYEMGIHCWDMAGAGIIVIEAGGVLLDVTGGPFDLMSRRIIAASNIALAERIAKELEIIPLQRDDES
#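 Cellular IMPase inhibition is scored as a rise in cytosolic IP1, detected by competitive TR-FRET between d2-labelled IP1 and a europium anti-IP1 antibody. M1-expressing CHO cells were stimulated with carbachol for 30 min at 37C, with lithium (50 mM LiCl) present in the buffer.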
# PNC inhibitor: perinucleolar compartment assembly inhibition | PC3M PTB-GFP, PNC prevalence imaging, 16 h; hits give low values | activity change (PNC), negative = inhibition, % at 10 µM | 140,000 tested, 3.1% active;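 active = readout at or below -70, meaning at least 70% loss of cells showing the perinucleolar compartment, a nuclear body marking cancer cells; inconclusive = readout between -30 and a set limit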;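 also: plate controls were DMSO wells for no effect and camptothecin positive control wells for full effect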
#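 PC3M cells stably expressing PTB-GFP, 750–1000 cells/well, treated 16 h at 37 °C with compound (23 nl of library stock), in duplicate. After paraformaldehyde fixation and Hoechst stain, imaged at 20x; PNC prevalence scored by image analysis.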
# An asterisk follows results filed as active; ? = inconclusive; . = not tested or not shown; [ ] = another dose, or the depositor's remark. Unless noted, calls follow the shape of the dose curve; as a rule, active = well fitted inhibition curve with a large enough effect (not every such curve was filed as active); inconclusive = small, poorly fitted or top-dose-only effect, or another doubt; inactive = no such curve, though single readings can be large or run the other way. Unless noted, % is scaled to controls: 0 for no effect and ±100 for the full control effect.
SMILES,IMPase Li cell,HPGD block,ALDH1A1 block,IMPase inh,PNC inhibitor
COc1ccc(S(=O)(=O)NCCSc2ccccc2)cc1OC,2%[38.3 µM],6%,?,11,-11
CCOC(=O)c1c(N)sc2c1CCC(C)C2 (configuration not stated),-5%[38.3 µM],?,13µM*,-2,?
COc1cccc(Cn2c(=O)cnc3cnc(OCc4ccccc4)nc32)c1,9%,.,-2%,.,.
O=c1[nH]ncn1-c1cccc(C(F)(F)F)c1,-10%[38.3 µM],-10%,6%,-1,-106*
O=C(O)C1CCCCC1C(=O)Nc1ccccc1F (configuration not stated),14%[38.3 µM],-5%,20µM*,-2,3
COc1ccc(-c2ccc(C#N)c(SCC(=O)NCCc3ccccc3)n2)cc1OC,-15%,?,?,-2,7
N#C/C(=C/c1ccccc1[N+](=O)[O-])c1nnc2n1CCCCC2,-1%,2.5µM*,22µM*,-4,?
O=C(NCc1ccco1)c1scc2c1OCCO2,11%[38.3 µM],-29%,22µM*,-2,-24
Cc1sc2nc(CN3CCOCC3)nc(N3CCOCC3)c2c1C,0%[38.3 µM],-10%,14µM*,-4,33
O=C(CCBr)N1CCN(C(=O)CCBr)CC1,-5%,?,0.89µM*,.,.
Cc1ccc(S(=O)(=O)Nc2cc(Cl)c(O)cc2C)cc1,9%[38.3 µM],0%,?,-4,20
C[C@H]1[C@H](C)CC[C@]2(C(=O)O)CC[C@]3(C)C(=CCC4[C@@]5(C)C[C@@H](O)[C@H](O)[C@@](C)(CO)[C@@H]5CC[C@]43C)[C@H]12 (some centres not stated),8%,-4%,4%,-2,.
CC(SCc1ccccc1)C(=O)NN=C1CCN(C)CC1 (configuration not stated),2%,-15%,1.3µM*,-6,-2
COc1ccc(CN2CC(C(=O)NCCN3CCOCC3)CC2=O)cc1 (configuration not stated),22%[38.3 µM],-2%,7%,19,-90*
CC(C)c1ccc(NC(=S)NN(c2ccccc2)c2ccccc2)cc1,12%,22µM*,14µM*,.,-85*
Cc1c(CNC(=O)c2cnn3c2NC(c2ccc(Br)cc2)CC3C(F)(F)F)cnn1C (configuration not stated),35%[38.3 µM],-4%,5%,-1,-123*
CCOC(=O)c1cc(C)n(-c2c(C)n(C)n(-c3ccccc3)c2=O)c1C,23%[38.3 µM],-7%,5%,11,-17
C=CCNC(=O)c1oc2ccc(S(=O)(=O)N(CC)CC)cc2c1C,6%[38.3 µM],20µM*,20µM*,3,-29
O=C(O)Cc1c[nH]c2ccc(F)cc12,1%,-8%,9%[13.5 µM],.,.
CCOc1cc2c3c(c1)C(C)=CC(C)(C)N3C(=O)C2=O,2%,.,?,.,.
Cc1c(N=Nc2ccc(O)cc2)c(=O)n(-c2ccccc2)n1C,41%,.,6%,.,.
FC(F)(F)c1cccc(OCCN2CCN(Cc3ccccc3)CC2)c1,.,.,?,-8,39
Cc1ccc(-c2nc3ccccc3[nH]2)cc1NC(=O)c1ccc2c(c1)OCO2,18%[38.3 µM],-11%,5%,2,?
CCOC(=O)CCN1C(=O)[C@H]2[C@H]3[C@H](O)[C@H](O)C/C(=N/NC(=O)OCc4ccc(OC)cc4)[C@@H]3CC[C@@H]2C1=O,.,.,-10%[13.5 µM],.,.
CC(=O)c1cccc(NC(=S)NCc2ccco2)c1,10%,.,-8%,.,.
SMILES,IMPase Li cell,HPGD block,ALDH1A1 block,IMPase inh,PNC inhibitor
C/C=C/C(=O)OCC(=O)Nc1nc2ccc(C)cc2s1,35%[38.3 µM],-12%,-6%,-8,40
O=C(c1ccc(COc2ccccc2Cl)o1)N1CCCC1,-11%[38.3 µM],-24%,-7%,0,?
Cc1ccc(C)c(C(=O)COc2ccc(C)nc2[N+](=O)[O-])c1,29%[38.3 µM],-16%,1.6µM*,-2,?
CCCOc1ccc(N2C(=O)CC(N3CCN(c4nc5ccccc5s4)CC3)C2=O)cc1 (configuration not stated),22%[38.3 µM],-15%,14µM*,3,-11
O=c1cc(-c2ccc(O)c(-c3c(O)cc(O)c4c(=O)cc(-c5ccc(O)cc5)oc34)c2)oc2cc(O)cc(O)c12,4%,14µM*,?,.,-21
O=[N+]([O-])c1ccc(S(=O)(=O)N2CCSC2c2ccco2)cc1 (configuration not stated),.,.,4µM*,.,.
C=CCc1cc(C(=O)N2CCCCC2)ccc1O,-2%[38.3 µM],4µM*,?,3,-81*
CCc1ccc(N2CSC3=C(C#N)C(c4cccs4)CC(=O)N3C2)cc1 (configuration not stated),-14%[38.3 µM],13µM*,8.9µM*,-28,-20
COc1ccc(S(=O)(=O)N(CCO)c2ccccc2CN(C)CC=Cc2ccc(Cl)cc2)cc1,29%,-14%,1%,.,.
CNC(=O)c1cc2c(s1)CCCCCC2,1%,-10%,?,3,?
O=C(Cn1cccc1)N1CCN(C(c2ccccc2)c2ccccc2)CC1,26%[38.3 µM],-15%,?,-4,24
CS(=O)(=O)N(Cc1ccc(C(=O)NCc2ccco2)cc1)c1ccccc1,-7%[38.3 µM],28µM*,8%,3,77
COC(=O)C1=C2SC(C)C(=O)N2C(N)=C(C#N)C1c1cc(OC)c(OC)c(OC)c1 (configuration not stated),18%[38.3 µM],-12%,1%,13,-5
CC(C)NC(=O)N1CCCC2(CCN(C(=O)c3cc(C(F)(F)F)cc(C(F)(F)F)c3)CC2)C1,-1%,-22%,11%,.,.
O=C(c1ccccc1)N1CCN(c2ccc([N+](=O)[O-])c(N3CCOCC3)c2)CC1,-6%,-9%,0.89µM*,.,?
CCOC(=O)c1cnc(SC2CC(=O)N(c3ccc(OC)c(OC)c3)C2=O)nc1N (configuration not stated),4%,-13%,?,3,-4
O=C1CN(C(=O)COC(=O)c2ccc(N3CCCCCC3)c([N+](=O)[O-])c2)c2ccccc2N1,.,.,7.9µM*,10,13
CCCN(C(=O)Cn1ncc2c(=O)oc3ccccc3c21)c1cccc(C)c1,-9%[38.3 µM],3%,11µM*,-2,-25
COc1ccc(CC2(CO)CCN(S(=O)(=O)c3c(C)nn(C)c3Cl)CC2)cc1,12%,.,-4%,.,.
CCc1ccc(C(C)NC(=O)Cn2cnc3c(=O)n(C)c(=O)n(C)c32)cc1 (configuration not stated),-6%,-11%,28µM*,?,-2
Cc1ccc(-n2nc3c([n+]2[O-])CCc2nonc2-3)cc1,1%,.,?,.,.
COc1cc(C(=O)N2c3ccccc3CC2C)cc(OC)c1OC (configuration not stated),14%[38.3 µM],-8%,1%,5,-82*
COc1ccc(CCN2C(=O)c3ccncc3C2=O)cc1OC,-19%[38.3 µM],-12%,-3%,3,10
COC(=O)c1ccc(C)c(NC(=O)CCc2ccc(OC)cc2)c1,9%,-27%,20µM*,15,-7
O=C1CNC(=O)/C1=C\c1ccc(O)cc1,10%,-21%,?,.,12
CC(CCc1ccccc1)NC(=O)C1CCN(c2nnc(-n3cccc3)s2)CC1 (configuration not stated),25%[38.3 µM],-11%,-5%,2,?
